Consider seven molecules from ChEMBL document CHEMBL1961873, “Compounds: GSK PKIS; Assays: Nanosyn kinase panel” (2012).

For assay [1], the target named is T1, Tyrosine-protein kinase ITK/TSK (Homo sapiens) (UniProt Q08881).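 Further: values are mean percent inhibition of ITK from the GSK PKIS screen.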
T1 sequence (whole entry): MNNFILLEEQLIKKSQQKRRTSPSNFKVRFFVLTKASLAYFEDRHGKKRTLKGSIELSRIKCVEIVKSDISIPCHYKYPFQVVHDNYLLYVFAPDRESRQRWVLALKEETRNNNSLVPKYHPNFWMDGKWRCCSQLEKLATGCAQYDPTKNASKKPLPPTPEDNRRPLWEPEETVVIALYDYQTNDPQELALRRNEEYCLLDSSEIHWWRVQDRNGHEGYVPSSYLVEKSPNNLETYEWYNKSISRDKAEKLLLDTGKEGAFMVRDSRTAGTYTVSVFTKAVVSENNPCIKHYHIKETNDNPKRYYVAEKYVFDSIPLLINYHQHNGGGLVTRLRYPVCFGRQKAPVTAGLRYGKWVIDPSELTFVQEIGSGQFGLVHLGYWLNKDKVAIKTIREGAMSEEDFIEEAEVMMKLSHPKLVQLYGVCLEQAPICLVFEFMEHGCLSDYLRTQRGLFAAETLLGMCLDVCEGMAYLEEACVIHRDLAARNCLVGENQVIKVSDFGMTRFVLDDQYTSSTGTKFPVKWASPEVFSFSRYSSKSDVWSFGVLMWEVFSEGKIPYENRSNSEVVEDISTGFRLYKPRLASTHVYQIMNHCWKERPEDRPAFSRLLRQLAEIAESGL
As to conditions: at 1 µM.

Assay [2] has as its target Tyrosine-protein kinase JAK1 (Homo sapiens) (UniProt P23458). To be noted: at 0.1 µM.
Assay [3] has the same target. As to conditions: at 1 µM.
In assay [4] the target is Tyrosine-protein kinase JAK2 (Homo sapiens) (UniProt O60674). To be noted: at 0.1 µM.
Assay [5] has the same target. To be noted: at 1 µM.
For assay [6], the target named is T2, Tyrosine-protein kinase JAK3 (Homo sapiens) (UniProt P52333).
T2 sequence (whole entry): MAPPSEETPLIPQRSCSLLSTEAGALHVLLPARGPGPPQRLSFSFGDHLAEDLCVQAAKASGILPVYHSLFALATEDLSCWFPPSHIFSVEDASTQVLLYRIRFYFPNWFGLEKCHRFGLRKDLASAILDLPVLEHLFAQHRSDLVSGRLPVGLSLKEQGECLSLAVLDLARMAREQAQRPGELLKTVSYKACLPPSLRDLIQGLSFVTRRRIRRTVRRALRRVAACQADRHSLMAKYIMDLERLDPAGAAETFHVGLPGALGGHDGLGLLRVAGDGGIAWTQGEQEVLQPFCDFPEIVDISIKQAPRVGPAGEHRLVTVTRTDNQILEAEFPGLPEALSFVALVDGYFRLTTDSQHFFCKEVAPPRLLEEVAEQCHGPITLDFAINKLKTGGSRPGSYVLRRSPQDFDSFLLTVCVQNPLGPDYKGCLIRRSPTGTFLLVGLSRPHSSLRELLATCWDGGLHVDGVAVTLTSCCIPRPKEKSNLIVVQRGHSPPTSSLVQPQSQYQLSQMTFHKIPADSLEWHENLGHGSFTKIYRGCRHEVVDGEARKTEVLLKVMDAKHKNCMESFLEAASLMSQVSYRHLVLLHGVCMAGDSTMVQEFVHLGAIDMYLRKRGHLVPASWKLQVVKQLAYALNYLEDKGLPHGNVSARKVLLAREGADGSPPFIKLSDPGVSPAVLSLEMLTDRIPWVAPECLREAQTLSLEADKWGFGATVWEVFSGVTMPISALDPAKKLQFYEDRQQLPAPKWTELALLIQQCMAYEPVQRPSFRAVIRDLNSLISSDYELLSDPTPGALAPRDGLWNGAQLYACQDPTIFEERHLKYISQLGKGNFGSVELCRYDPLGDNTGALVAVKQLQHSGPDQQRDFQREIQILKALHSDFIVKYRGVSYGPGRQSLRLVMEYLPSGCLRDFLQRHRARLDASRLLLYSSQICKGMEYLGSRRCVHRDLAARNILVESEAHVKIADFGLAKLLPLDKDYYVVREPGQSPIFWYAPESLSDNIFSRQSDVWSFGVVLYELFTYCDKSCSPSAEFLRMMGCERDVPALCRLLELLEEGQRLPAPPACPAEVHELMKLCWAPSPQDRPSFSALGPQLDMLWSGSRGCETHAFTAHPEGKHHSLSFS
As to conditions: at 0.1 µM.

In assay [7] the target is T2, Tyrosine-protein kinase JAK3 (Homo sapiens). As to conditions: at 1 µM.
Assay [8] addresses Vascular endothelial growth factor receptor 2 (Homo sapiens) (UniProt P35968). To be noted: at 0.1 µM.
Assay [9] has the same target. As to conditions: at 1 µM.
Assay [10] has as its target Mast/stem cell growth factor receptor Kit (Homo sapiens) (UniProt P10721). To be noted: at 0.1 µM.
The target is the same in assay [11]. As to conditions: at 1 µM.
Assay [12] relates to Mast/stem cell growth factor receptor Kit (Homo sapiens), P10721 [D816V]. To be noted: at 0.1 µM.
The test system is the same in assay [13]. As to conditions: at 1 µM.
Assay [14] relates to Mast/stem cell growth factor receptor Kit (Homo sapiens), P10721 [T670I]. To be noted: at 0.1 µM.
For assay [15] the test system is unchanged. To be noted: at 1 µM.
Assay [16] deals with Mast/stem cell growth factor receptor Kit (Homo sapiens), P10721 [V560G]. As to conditions: at 0.1 µM.
For assay [17] the test system is unchanged. As to conditions: at 1 µM.
The target of assay [18] is Tyrosine-protein kinase Lck (Homo sapiens) (UniProt P06239). To be noted: at 0.1 µM.
Assay [19] has the same target. To be noted: at 1 µM.
Assay [20] concerns the target Leukocyte tyrosine kinase receptor (Homo sapiens) (UniProt P29376). To be noted: at 0.1 µM.

One may read the inhibition as the drop in the measured response relative to a control, in per cent.

“And” between values parts separate entries of the source, which are not always exact repeats. Equal entries are not always repeated.

Sequence of Mast/stem cell growth factor receptor Kit (Homo sapiens), P10721 [D816V] (P10721 whole entry D816V): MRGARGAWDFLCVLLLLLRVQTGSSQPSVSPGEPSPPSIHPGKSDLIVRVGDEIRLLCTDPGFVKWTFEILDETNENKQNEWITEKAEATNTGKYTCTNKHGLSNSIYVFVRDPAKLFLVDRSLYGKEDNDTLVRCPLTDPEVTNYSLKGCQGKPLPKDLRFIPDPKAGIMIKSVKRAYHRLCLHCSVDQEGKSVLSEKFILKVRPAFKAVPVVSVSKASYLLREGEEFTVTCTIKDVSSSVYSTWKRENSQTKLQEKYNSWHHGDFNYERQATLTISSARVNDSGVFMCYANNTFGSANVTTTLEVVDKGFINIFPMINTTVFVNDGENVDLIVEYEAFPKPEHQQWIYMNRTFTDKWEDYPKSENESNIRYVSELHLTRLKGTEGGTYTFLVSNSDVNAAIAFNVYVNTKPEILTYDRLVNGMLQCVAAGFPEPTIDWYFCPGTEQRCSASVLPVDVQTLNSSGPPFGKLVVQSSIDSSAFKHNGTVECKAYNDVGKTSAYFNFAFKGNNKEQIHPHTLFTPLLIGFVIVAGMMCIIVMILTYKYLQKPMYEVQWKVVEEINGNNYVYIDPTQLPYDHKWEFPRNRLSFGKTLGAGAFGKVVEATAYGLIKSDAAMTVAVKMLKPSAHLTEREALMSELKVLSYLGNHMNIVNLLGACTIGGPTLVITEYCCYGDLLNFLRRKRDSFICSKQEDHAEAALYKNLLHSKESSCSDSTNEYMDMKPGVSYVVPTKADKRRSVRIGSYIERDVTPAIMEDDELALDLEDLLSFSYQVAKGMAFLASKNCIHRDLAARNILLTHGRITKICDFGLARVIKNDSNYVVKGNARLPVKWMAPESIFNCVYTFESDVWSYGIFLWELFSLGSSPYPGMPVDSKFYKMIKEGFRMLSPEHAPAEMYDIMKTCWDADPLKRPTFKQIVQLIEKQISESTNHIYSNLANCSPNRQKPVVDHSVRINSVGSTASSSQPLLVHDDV
Sequence of Tyrosine-protein kinase JAK2 (Homo sapiens) (O60674 whole entry): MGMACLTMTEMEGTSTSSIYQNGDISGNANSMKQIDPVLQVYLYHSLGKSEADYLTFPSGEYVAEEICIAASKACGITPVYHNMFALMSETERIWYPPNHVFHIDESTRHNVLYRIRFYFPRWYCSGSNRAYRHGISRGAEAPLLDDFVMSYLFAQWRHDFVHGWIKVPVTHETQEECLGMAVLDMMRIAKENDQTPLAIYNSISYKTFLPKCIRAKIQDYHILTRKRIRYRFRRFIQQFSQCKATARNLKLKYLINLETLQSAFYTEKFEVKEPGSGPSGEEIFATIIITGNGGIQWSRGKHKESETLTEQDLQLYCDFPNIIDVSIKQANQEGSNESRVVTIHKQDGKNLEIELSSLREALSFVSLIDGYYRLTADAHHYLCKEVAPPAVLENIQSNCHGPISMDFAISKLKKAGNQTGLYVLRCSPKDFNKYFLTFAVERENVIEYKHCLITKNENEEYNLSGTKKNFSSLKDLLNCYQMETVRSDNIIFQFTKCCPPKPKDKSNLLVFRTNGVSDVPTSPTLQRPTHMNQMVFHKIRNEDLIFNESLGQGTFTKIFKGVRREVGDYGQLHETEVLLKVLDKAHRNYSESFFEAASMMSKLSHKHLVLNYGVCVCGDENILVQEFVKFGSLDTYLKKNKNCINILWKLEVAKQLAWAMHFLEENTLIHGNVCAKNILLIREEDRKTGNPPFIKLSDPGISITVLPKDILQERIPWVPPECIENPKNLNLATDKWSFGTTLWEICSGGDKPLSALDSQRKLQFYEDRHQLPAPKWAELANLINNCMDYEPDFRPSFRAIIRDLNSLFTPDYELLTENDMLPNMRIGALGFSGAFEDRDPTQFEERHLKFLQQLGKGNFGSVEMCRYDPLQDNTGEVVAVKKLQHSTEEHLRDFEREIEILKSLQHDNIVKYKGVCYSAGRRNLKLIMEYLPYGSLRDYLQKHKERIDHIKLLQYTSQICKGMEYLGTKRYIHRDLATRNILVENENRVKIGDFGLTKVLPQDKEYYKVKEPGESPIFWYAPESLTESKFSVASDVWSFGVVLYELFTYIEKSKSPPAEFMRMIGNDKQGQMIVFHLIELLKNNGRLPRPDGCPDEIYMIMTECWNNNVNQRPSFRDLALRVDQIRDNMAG
Sequence of Tyrosine-protein kinase JAK1 (Homo sapiens) (P23458 whole entry): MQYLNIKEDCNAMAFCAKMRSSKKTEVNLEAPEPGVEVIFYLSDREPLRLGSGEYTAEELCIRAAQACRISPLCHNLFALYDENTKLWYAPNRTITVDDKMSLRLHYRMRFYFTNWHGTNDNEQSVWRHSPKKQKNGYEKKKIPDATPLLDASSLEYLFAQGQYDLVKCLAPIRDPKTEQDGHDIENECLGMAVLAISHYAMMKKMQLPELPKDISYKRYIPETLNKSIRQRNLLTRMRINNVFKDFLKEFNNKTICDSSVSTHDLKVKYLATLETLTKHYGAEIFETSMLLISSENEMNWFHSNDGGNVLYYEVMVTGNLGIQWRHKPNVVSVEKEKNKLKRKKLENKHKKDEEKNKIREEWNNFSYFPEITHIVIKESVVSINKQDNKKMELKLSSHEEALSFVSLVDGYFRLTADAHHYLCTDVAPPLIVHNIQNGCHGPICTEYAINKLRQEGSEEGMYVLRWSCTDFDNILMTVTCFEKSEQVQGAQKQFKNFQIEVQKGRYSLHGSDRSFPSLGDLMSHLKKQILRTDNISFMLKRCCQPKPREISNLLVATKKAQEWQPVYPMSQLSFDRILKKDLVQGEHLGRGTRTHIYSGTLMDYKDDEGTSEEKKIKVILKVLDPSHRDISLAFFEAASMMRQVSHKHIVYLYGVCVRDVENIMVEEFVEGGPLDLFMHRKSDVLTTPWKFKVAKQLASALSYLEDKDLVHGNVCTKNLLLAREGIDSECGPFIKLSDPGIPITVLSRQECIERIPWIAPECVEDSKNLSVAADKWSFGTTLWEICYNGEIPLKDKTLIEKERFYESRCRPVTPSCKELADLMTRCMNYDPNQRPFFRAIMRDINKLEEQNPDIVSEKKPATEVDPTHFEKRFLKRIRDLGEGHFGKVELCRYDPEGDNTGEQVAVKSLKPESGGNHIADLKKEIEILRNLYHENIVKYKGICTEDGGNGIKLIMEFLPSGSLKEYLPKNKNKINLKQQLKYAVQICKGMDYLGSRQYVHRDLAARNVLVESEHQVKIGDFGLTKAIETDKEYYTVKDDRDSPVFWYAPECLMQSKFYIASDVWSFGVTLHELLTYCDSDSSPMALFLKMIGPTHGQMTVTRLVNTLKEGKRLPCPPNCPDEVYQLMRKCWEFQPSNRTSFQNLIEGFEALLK
Sequence of Mast/stem cell growth factor receptor Kit (Homo sapiens), P10721 [V560G] (P10721 whole entry V560G): as the sequence (P10721 whole entry D816V) above, with V560G, V816D counted along it
Sequence of Tyrosine-protein kinase Lck (Homo sapiens) (P06239 2-509 limits assumed): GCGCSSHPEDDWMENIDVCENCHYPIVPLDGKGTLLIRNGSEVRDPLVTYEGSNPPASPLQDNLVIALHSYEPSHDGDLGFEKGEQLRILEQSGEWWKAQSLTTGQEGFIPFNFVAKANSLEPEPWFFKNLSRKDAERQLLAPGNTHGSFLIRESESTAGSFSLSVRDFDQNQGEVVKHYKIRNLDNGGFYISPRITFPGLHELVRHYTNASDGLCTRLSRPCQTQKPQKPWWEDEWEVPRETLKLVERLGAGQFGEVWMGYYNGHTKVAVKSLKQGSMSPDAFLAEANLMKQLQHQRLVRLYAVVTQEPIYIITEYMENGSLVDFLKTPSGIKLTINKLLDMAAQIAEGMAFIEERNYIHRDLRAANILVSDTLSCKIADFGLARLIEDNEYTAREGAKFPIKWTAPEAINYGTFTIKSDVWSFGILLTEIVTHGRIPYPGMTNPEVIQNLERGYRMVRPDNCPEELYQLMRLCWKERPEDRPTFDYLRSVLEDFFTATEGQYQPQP
Sequence of Mast/stem cell growth factor receptor Kit (Homo sapiens), P10721 [T670I] (P10721 whole entry T670I): as the sequence (P10721 whole entry D816V) above, with T670I, V816D counted along it
Sequence of Mast/stem cell growth factor receptor Kit (Homo sapiens) (P10721 whole entry): as the sequence (P10721 whole entry D816V) above, with V816D counted along it
Sequence of Leukocyte tyrosine kinase receptor (Homo sapiens) (P29376 whole entry): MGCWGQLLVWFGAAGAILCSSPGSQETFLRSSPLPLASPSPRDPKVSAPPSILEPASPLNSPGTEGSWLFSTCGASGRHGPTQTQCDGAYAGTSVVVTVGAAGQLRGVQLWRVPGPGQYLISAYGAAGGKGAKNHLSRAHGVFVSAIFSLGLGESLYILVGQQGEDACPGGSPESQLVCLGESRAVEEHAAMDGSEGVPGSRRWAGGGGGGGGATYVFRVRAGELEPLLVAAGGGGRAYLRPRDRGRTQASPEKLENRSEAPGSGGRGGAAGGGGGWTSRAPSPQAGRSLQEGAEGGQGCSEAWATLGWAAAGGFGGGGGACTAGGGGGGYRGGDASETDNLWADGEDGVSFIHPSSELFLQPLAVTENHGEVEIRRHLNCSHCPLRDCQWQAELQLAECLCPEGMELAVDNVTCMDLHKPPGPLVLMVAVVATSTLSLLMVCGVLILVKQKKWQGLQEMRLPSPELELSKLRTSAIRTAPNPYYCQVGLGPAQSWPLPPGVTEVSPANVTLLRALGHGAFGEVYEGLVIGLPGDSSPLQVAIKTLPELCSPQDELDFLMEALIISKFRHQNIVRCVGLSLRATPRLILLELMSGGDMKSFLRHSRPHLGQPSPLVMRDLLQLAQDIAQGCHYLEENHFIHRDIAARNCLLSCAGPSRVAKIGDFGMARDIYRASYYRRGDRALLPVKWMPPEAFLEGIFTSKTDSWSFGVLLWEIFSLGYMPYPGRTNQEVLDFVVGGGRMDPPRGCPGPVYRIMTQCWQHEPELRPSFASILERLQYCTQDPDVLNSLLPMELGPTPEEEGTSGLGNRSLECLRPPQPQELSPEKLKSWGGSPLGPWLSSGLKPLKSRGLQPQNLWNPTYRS

For the molecule `Cc1c2ccc(N(C)c3ccnc(Nc4cccc(S(N)(=O)=O)c4)n3)cc2nn1C`, the inhibition in assay [1] is 2.14%; in assay [2], 1.56%; in assay [3], 9.69%; in [4] it was 2.02%; in assay [5], 6.46%; in assay [6] it was -4.75%. For the same molecule, the inhibition was 0.05% in assay [7]; 76.4% in [8]; 73% in assay [9]; 92.6% in [10]; 98% in assay [11]; 2.85% in assay [12]. Further, the inhibition in assay [13] is 5.89%; in assay [14] it was 22%; in [15], 81.1%; in assay [16], 69.9%; in assay [17], 80.3%; in [18], 20.3%. Moreover, the inhibition in assay [19] amounted to 66.6%; in assay [20], 4.98%.

For `CC(C)c1ccc(-c2cc(-c3c[nH]nc3-c3ccccn3)ccn2)cc1`, the inhibition is 1.69% in [1]; -1.37% in assay [2]; 1.1% in [3]; 0.74% in [4]; 0.23% in assay [5]; 0.23% in assay [6]. Moreover, the inhibition in assay [7] was 0.8%; in assay [8], 9.43%; in [9], 32.4%; in assay [10], 0.6%; in assay [11], 2.85%; in assay [12], 0.06%. The inhibition in assay [13] was 3.83%; in [14], 1.04%; in assay [15], 1.23%; in [16], -0.59%; in assay [17], 3.5%; in assay [18], 1.31%. For the same molecule, the inhibition in assay [19] is -0.13%; in assay [20], 1.24%.

As to `COc1ccc(-c2nn3ncccc3c2-c2ccnc(Nc3ccc(F)c(F)c3)n2)cc1`, the inhibition in assay [1] is 3.13%; in assay [2] it was 3.71%; in [3] it was 14.6%; in assay [4], 0.73%; in assay [5], 1.18%; in assay [6] it was -1.36%. Further, the inhibition in [7] is 0.8%; in [8] it was 6.9%; in assay [9], 20.6%; in assay [10], 7.56%; in [11], 28.2%; in assay [12], 6.57%. For the same molecule, the inhibition was 5.39% in [13]; 3.81% in [14]; 11.5% in assay [15]; -0.18% in assay [16]; 4.13% in [17]; 7.63% in assay [18]. Moreover, the inhibition is 39.1% in assay [19] and 4.19% in assay [20].

For the molecule `Nc1ncnc2occ(-c3ccc(NC(=O)Nc4cc(C(F)(F)F)ccc4F)cc3)c12`, the inhibition in assay [1] is 7.9% and 3.04%; in assay [2], -0.01% and -6.67%; in [3], 8.18% and -2.37%; in assay [4] it was 2.05% and -0.57%; in [5] it was 18.8% and 7.54%; in assay [6], -0.84% and 0.28%. For the same molecule, the inhibition in assay [7] is 1.36% and 1%; in assay [8] it was 63.8% and 54%; in assay [9] it was 71.1% and 78.2%; in [10] it was 90.2% and 85.7%; in [11] it was 102% and 99.8%; in [12] it was 2.13% and -0.16%. Also, the inhibition is 3.55% and 0.01% in assay [13]; 64.5% and 57% in assay [14]; 85.6% and 96% in [15]; 70.7% and 81.8% in [16]; 78.7% and 97.7% in assay [17]; 10.9% and 3.28% in assay [18]. Besides, the inhibition in assay [20] was 7.84% and 2.37%.

`OCCCNc1nccc(-c2c(-c3ccc(F)cc3)nn3cc(C(F)(F)F)ccc23)n1`: the inhibition in assay [1] was 0.19%; in assay [2] it was -0.95%; in assay [3], -4.2%; in assay [4] it was 1.8%; in assay [5] it was 0.99%; in [6] it was 0.08%. For the same molecule, the inhibition in assay [7] was 1.33%; in assay [8], 4.84%; in [9], 6.21%; in assay [10], 3.28%; in assay [11] it was 8.99%; in [12], 1.58%. Moreover, the inhibition in assay [13] is 0.33%; in assay [14], -0.18%; in assay [15], 0.98%; in assay [16], -1.46%; in assay [17], -0.39%; in assay [18] it was 1.91%. Also, the inhibition in [19] was 5.83%; in assay [20], 3.02%.

On to `COc1ccccc1-c1cc(/C=C2\C(=O)Nc3ncc(Br)cc32)cc(Br)c1O`, for which the inhibition in [1] was 3.95%; in assay [2], 2.55%; in assay [3], 0.51%; in assay [4] it was 1.66%; in assay [5], 3.2%; in assay [6], -0.19%. For the same molecule, the inhibition in assay [7] came out at 5.39%; in assay [8], 6.49%; in [9], 8.56%; in assay [10], 8.06%; in assay [11], 27.9%; in assay [12], 4.84%. The inhibition in assay [13] came out at 1.87%; in assay [14] it was 3.92%; in assay [15], 3.21%; in [16], 1.58%; in assay [17], 4.31%; in assay [18] it was 2.46%. The inhibition in [19] was 8.22%; in [20], 3.94%.

With `NS(=O)(=O)c1cccc(N/C=C2\C(=O)Nc3ccccc32)c1`, the inhibition in assay [1] was 3.54%; in assay [2], 2.83%; in assay [3], 6.08%; in assay [4], 1.37%; in assay [5], 2.13%; in assay [6], -2%. Further, the inhibition in [7] came out at 0.9%; in assay [8], 9.08%; in [9] it was 35.3%; in [10], 16.4%; in [11] it was 63.9%; in assay [12], 3.62%. Moreover, the inhibition was 2.43% in [13]; 6.57% in assay [14]; 45.2% in assay [15]; -0.34% in [16]; 8.83% in assay [17]; 2.31% in assay [18]. In addition, the results for the inhibition in assay [19] and in [20] were 6.78% and 3.74%, respectively.
